Unmarked numbers belong to inactive results. Records with an inconclusive call do not appear. A call without a number means that no potency is given here. The source made the active and inactive calls. Unless noted, calls come from the whole dose curve; as a rule, active = well fitted curve in the direction sought with a large enough effect in the repeat runs; inconclusive = weak or mixed curves; inactive = no such curve, though single readings can be large; an effect the other way counts as inactive or inconclusive.
Legend:
[1] = qHTS assay to identify small molecule agonists of the progesterone receptor (PR) signaling pathway - cell viability counter screen (AID 1346799; calls by dose curve; note: nearly all actives have a fitted effect of over 45% in size; note: potency is the fitted concentration of half-maximal effect)
How it was run: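 Viability was scored by ATP luminescence (CellTiter-Glo, 30 min, room temperature) in the same wells used for the reporter readout, after 16 hr compound exposure of PR-UAS-bla HEK293T cells.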

[2] = qHTS assay to identify small molecule agonists of the TGF-beta/Smad signaling pathway (AID 1346859; active = well fitted activation curve with a large enough effect in the signal ratio in the repeat runs, not every such curve was filed as active; the % refers to the signal ratio; note: series mostly up to about 77 µM)
How it was run: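 Dual-wavelength fluorescence (460/530 nm emission) quantified beta-lactamase expression under the Smad binding element in HEK 293T cells following 5 hr compound treatment at 37 C.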

[3] = target: Thyrotropin-releasing hormone receptor (Homo sapiens) (UniProt P34981); test: qHTS assay to identify small molecule antagonists of the thyrotropin-releasing hormone receptor (TRHR) signaling pathway (AID 1346877; active = well fitted inhibition curve with a large enough effect in the repeat runs, not every such curve was filed as active; note: series mostly up to about 51 µM)
Sequence of Thyrotropin-releasing hormone receptor (Homo sapiens) (P34981 whole entry, looked up): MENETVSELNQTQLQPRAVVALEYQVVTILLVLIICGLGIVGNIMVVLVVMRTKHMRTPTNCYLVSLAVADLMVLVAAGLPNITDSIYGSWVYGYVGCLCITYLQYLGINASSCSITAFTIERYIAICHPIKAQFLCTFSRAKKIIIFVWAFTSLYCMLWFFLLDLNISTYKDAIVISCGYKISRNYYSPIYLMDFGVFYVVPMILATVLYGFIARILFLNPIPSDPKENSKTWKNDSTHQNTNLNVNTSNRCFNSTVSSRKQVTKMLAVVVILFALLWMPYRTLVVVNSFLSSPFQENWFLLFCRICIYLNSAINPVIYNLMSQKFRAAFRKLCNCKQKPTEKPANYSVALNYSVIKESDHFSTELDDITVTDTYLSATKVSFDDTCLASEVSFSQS
How it was run: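 Overnight-plated (18 h, 37 °C) HEK293 cells expressing TRHR were dye-loaded 2 h, treated with compound, then stimulated with TRH at 1 nM final. Fluorescence intensity was captured every second for 3 min.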

[4] = target: Thyrotropin-releasing hormone receptor (Homo sapiens) (UniProt P34981); test: qHTS assay to identify small molecule agonists of the thyrotropin-releasing hormone receptor (TRHR) signaling pathway (AID 1346891; calls by dose curve;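 note: HEK293 cells expressing TRHR with calcium dye readout; series mostly up to about 58 µM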)
How it was run: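 Kinetic fluorescence (3 min, 1 s intervals) reported intracellular calcium after compound transfer onto TRHR-Hek293 cells pre-loaded with dye for 2 h at 37 °C.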

[5] = Human pregnane X receptor (PXR) small molecule agonists, qHTS cell viability counter screen (AID 1346977); note: nearly all actives have a fitted effect of over 50% in size; note: potency is the fitted concentration of half-maximal effect
How it was run: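 HepG2 cells stably carrying the PXR-Luc reporter are cultured with 5% charcoal-stripped FBS and treated with compounds for 24hr. CellTiter-Fluor is added at 23hr and fluorescence is read after 1hr.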

[6] = Caspase-3/7 induction in HepG2 cells by small molecules, qHTS assay (AID 1346978); note: nearly all actives have a fitted effect of over 15% in size; note: potency is the fitted concentration of half-maximal effect
How it was run: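 Wild-type HepG2 cells (2,000/well) were settled 5 h at 37 C, 5% CO2, then exposed to compounds in DMSO for 17 h. Caspase-3/7 activity was read by luminescence 30 min after adding Caspase-Glo 3/7 reagent at room temperature.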

[7] = Caspase-3/7 induction in CHO-K1 cells by small molecules, qHTS cell viability counter screen (AID 1346979); note: nearly all actives have a fitted effect of over 35% in size; note: potency is the fitted concentration of half-maximal effect
How it was run: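 Seeding: 1,500 CHO-K1 cells/well. Rest: 5hr, 37C. Treatment: compounds in DMSO, 16hr. Read: CellTiter-Fluor, 1hr, fluorescence.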

[8] = Caspase-3/7 induction in HepG2 cells by small molecules, qHTS cell viability counter screen (AID 1346981); note: nearly all actives have a fitted effect of over 30% in size; note: potency is the fitted concentration of half-maximal effect
How it was run: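 Treatment of HepG2 cells with DMSO-delivered compounds ran 16 hr at 37 C following a 5-hr pre-incubation of 2,000 cells/well. CellTiter-Fluor fluorescence, read after 1 hr, served as the viability measure in a qHTS format.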

[9] = target: Nuclear receptor subfamily 1 group I member 2 (Homo sapiens) (UniProt O75469); test: Human pregnane X receptor (PXR) small molecule agonists, qHTS assay (AID 1346982); note: nearly all actives have a fitted effect of over 35% in size; note: potency is the fitted concentration of half-maximal effect
Sequence of Nuclear receptor subfamily 1 group I member 2 (Homo sapiens) (O75469 whole entry, looked up): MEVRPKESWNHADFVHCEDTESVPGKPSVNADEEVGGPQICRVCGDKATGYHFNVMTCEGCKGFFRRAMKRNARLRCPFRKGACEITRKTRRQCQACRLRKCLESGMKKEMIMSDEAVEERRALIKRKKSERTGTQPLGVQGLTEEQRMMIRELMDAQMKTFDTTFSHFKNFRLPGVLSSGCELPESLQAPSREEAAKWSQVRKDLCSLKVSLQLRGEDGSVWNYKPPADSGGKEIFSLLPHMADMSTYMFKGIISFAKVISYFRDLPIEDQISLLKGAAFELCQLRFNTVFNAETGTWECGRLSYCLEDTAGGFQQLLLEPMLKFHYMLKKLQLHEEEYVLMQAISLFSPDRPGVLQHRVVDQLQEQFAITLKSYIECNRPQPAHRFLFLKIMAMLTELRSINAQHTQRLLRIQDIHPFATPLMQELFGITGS
How it was run: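 Stable HepG2 line reporting PXR-mediated CYP3A4 expression via luciferase. Treatment: 24 hr with compounds in DMSO at 37 C. Detection: ONE-Glo luminescence.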

[10] = target: Nuclear receptor subfamily 1 group I member 2 (Homo sapiens) (UniProt O75469); test: CYP3A4 induction through human pregnane X receptor (PXR) by small molecules, qHTS assay (AID 1346984); note: nearly all actives have a fitted effect of over 40% in size
How it was run: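 After 24 h at 37C with compound, DPX-2 cells (HepG2, co-transfected PXR response element and CYP3A4 promoter-luciferase) got 3uM final P450-Glo Luciferin-IPA for 3 h; One-Glo luminescence followed.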

[11] = target: Nuclear receptor subfamily 1 group I member 2 (Homo sapiens) (UniProt O75469); test: Human pregnane X receptor (PXR) activation by small molecules, qHTS assay (AID 1346985); note: nearly all actives have a fitted effect of over 40% in size
How it was run: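 DPX-2 cells (HepG2 co-transfected with a PXR response element and a CYP3A4-promoter luciferase construct) were seeded at 2,000 per well, rested 5 hr at 37C, then exposed to DMSO-dissolved compounds for 24 hr. Activation was read as luciferase luminescence.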

[12] = target: Cytochrome P450 2C9 (Homo sapiens) (UniProt P11712); test: Cytochrome P450 Family 2 Subfamily C Member 9 (CYP2C9) small molecule antagonists: luciferase reporter qHTS assay (AID 1671198); note: nearly all actives have a fitted effect of over 50% in size; note: potency is the fitted concentration of half-maximal effect
Sequence of Cytochrome P450 2C9 (Homo sapiens) (P11712 whole entry, looked up): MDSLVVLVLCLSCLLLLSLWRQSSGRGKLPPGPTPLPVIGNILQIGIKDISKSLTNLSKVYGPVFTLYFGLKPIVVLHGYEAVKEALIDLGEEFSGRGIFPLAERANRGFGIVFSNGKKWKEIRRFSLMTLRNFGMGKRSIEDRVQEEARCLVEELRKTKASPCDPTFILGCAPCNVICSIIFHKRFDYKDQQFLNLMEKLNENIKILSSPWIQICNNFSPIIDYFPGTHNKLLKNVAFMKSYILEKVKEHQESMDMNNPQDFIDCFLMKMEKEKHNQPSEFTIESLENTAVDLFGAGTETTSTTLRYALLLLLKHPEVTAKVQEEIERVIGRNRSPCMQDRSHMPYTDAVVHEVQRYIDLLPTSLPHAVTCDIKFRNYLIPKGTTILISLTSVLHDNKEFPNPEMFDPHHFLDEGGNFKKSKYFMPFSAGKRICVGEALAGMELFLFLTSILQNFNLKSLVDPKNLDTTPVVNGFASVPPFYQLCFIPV
How it was run: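 CYP2C9 activity was measured with a P450-Glo proluciferin substrate. Enzyme–substrate mix was held with compound for 10 min at room temperature, then NADPH regeneration solution was added for 1 h at 37C. Luciferin product was read as luminescence.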

[13] = target: Cytochrome P450 1A2 (Homo sapiens) (UniProt P05177); test: Cytochrome P450 Family 1 Subfamily A Member 2 (CYP1A2) small molecule antagonists: luciferase reporter qHTS assay (AID 1671199); note: nearly all actives have a fitted effect of over 50% in size; note: potency is the fitted concentration of half-maximal effect
Sequence of Cytochrome P450 1A2 (Homo sapiens) (P05177 whole entry, looked up): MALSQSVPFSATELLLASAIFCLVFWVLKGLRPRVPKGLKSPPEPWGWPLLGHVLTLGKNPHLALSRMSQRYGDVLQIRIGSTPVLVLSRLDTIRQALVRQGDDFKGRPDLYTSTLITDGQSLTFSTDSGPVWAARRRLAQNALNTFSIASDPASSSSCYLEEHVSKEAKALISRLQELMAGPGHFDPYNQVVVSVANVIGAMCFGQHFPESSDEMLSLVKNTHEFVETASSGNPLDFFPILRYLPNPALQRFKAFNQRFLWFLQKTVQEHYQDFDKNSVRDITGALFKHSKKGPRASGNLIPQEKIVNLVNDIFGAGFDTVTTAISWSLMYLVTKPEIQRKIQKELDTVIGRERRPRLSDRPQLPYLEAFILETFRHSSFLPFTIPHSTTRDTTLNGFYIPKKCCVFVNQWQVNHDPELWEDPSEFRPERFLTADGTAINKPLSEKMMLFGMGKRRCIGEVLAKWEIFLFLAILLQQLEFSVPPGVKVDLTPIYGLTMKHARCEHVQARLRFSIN
How it was run: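 Read-out is luminescence from luciferin detection reagent (20 min) proportional to CYP1A2 activity; compounds in DMSO preincubated 10 min with enzyme and proluciferin substrate, then NADPH regeneration solution, 1 h, room temperature.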

[14] = qHTS assay to identify small molecule antagonists of the TGF-beta/Smad signaling pathway - cell viability counter screen (AID 1346824); note: nearly all actives have a fitted effect of over 50% in size
How it was run: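 SBE-bla HEK 293T cells were plated overnight at 37 C, then given compounds in DMSO plus TGF-beta1 (added as 0.25 ng/mL solution) for 5 hr. After the bla read, CellTiter-Glo was added to the same wells and luminescence read after 30 min at room temperature.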

[15] = qHTS assay to identify small molecule agonists of the TGF-beta/Smad signaling pathway - cell viability counter screen (AID 1346829); note: top concentration of the series differs between compounds; nearly all actives have a fitted effect of over 45% in size
How it was run: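 Compound-treated SBE-bla HEK 293T cells (5 hr, 37 C) were assessed for viability with CellTiter-Glo in parallel with the reporter read.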

[16] = Caspase-3/7 induction in CHO-K1 cells by small molecules, qHTS assay (AID 1346980); note: nearly all actives have a fitted effect of over 15% in size
How it was run: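 Wild-type cells were seeded at 1,500 per well and settled 5 hr at 37 C, 5% CO2, then exposed to DMSO-dissolved compounds for 17 hr. Caspase-Glo 3/7 reagent was added, and luminescence was read after 30min at room temperature.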

[17] = target: Cytochrome P450 2D6 (Homo sapiens) (UniProt P10635); test: Cytochrome P450 Family 2 Subfamily D Member 6 (CYP2D6) small molecule antagonists: luciferase reporter qHTS assay (AID 1671196); note: nearly all actives have a fitted effect of over 50% in size; note: potency is the fitted concentration of half-maximal effect
Sequence of Cytochrome P450 2D6 (Homo sapiens) (P10635 whole entry, looked up): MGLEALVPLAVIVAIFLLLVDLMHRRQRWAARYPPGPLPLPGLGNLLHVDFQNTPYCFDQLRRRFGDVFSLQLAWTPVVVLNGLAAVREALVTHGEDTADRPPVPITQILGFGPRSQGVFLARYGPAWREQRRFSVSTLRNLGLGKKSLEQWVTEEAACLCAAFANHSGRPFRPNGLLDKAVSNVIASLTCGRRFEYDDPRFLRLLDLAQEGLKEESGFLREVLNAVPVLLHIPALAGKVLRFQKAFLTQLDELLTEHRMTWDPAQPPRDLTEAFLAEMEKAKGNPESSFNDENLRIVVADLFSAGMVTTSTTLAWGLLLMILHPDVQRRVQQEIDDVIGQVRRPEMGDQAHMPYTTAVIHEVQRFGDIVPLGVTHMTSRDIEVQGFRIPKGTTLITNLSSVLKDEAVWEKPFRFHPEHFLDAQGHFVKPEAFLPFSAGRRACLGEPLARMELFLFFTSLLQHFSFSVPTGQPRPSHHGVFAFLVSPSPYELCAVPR
How it was run: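 Chemicals tested for interference with CYP2D6 activity; proluciferin substrate, NADPH regeneration, 1 h at room temperature, luminescent detection.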

[18] = target: Cytochrome P450 2C19 (Homo sapiens) (UniProt P33261); test: Cytochrome P450 Family 2 Subfamily C Member 19 (CYP2C19) small molecule antagonists: luciferase reporter qHTS assay (AID 1671197); note: nearly all actives have a fitted effect of over 65% in size; note: potency is the fitted concentration of half-maximal effect
Sequence of Cytochrome P450 2C19 (Homo sapiens) (P33261 whole entry, looked up): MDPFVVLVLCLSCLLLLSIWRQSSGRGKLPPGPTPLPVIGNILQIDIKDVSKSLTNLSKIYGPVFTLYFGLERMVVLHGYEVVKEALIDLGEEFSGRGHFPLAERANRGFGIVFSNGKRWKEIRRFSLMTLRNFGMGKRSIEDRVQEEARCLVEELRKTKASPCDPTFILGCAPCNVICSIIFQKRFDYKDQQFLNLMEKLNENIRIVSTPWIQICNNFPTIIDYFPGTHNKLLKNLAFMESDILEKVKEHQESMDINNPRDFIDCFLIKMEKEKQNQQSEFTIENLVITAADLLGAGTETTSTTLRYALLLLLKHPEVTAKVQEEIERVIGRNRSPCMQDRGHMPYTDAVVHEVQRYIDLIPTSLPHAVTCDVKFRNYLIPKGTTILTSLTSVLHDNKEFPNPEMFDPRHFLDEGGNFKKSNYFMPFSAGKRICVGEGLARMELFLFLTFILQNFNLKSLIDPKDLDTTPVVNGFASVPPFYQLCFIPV
How it was run: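 P450-Glo CYP2C19 screening system; proluciferin substrate; DMSO compound stocks; 10 min RT preincubation; NADPH regeneration, 1 h at 37C; luciferin detection reagent, 20 min RT; luminescence as RLU.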

| SMILES | Potency [1] | Potency [2] | Potency [3] | Potency [4] | Potency [5] | Potency [6] | Potency [7] | Potency [8] | Potency [9] | Potency [10] | Potency [11] | Potency [12] | Potency [13] | Potency [14] | Potency [15] | Potency [16] | Potency [17] | Potency [18] |
| --- | --- | --- | --- | --- | --- | --- | --- | --- | --- | --- | --- | --- | --- | --- | --- | --- | --- | --- |
| COCC(=O)O[C@]1(CCN(C)CCCc2nc3ccccc3[nH]2)CCc2cc(F)ccc2[C@@H]1C(C)C | 21.1 µM (active) | inactive | inactive | inactive | 23.7 µM (active) | 26.6 µM (active) | 29.8 µM (active) | 29.8 µM (active) | 1.68 µM (active) | inactive | inactive | inactive | inactive |  |  |  |  |  |
| Cc1cccc(C)n1 | inactive | inactive |  |  | inactive | inactive | inactive |  | inactive |  |  | inactive | 39.9 µM (active) | inactive | inactive | inactive | inactive | inactive |
| CO[C@H]1C=CO[C@@]2(C)Oc3c(C)c(O)c4c(O)c(cc(O)c4c3C2=O)NC(=O)/C(C)=C\C=C/[C@H](C)[C@H](O)[C@@H](C)[C@@H](O)[C@@H](C)[C@H](OC(C)=O)[C@@H]1C | inactive | inactive | inactive | inactive | 48.9 µM (active) | inactive | 19.5 µM (active) |  | 7.75 µM (active) | inactive | inactive |  |  | inactive | inactive | inactive | 35.8 µM (active) |  |
| Cn1cccc1 | inactive | inactive | inactive | inactive | inactive |  | inactive | inactive | inactive |  |  | inactive | inactive | inactive | inactive | inactive |  | inactive |
| Cc1ccc2ccc3cccc4ccc1c2c34 | 27.3 µM (active) | inactive | inactive | inactive | inactive | inactive | inactive | inactive | inactive |  |  | 63.2 µM (active) | 0.563 µM (active) | inactive |  | inactive | 63.2 µM (active) | 28.2 µM (active) |
| CCc1c(Br)c(Br)c(Br)c(Br)c1Br | inactive | inactive | inactive | inactive | inactive | inactive | inactive | inactive | inactive |  |  | inactive | 11.2 µM (active) | inactive | inactive | inactive | inactive |  |
| Cc1ccc(CCn2c3c(c4cc(Cl)ccc42)CN(C)CC3)cn1 | 21.1 µM (active) | inactive | inactive |  |  | inactive |  |  | 33.5 µM (active) |  |  | inactive |  | inactive | inactive | inactive | 7.76 µM (active) | 17.4 µM (active) |
| COc1ccccc1C=O | inactive | inactive |  |  |  | inactive | inactive | inactive | inactive |  |  |  | inactive | inactive | inactive | inactive | inactive | inactive |
| CC1=CP(=O)(c2ccccc2)CC1 (stereo not given) | inactive | inactive | inactive | inactive | inactive |  | inactive | inactive | inactive |  |  | inactive | inactive | inactive | inactive | inactive | inactive | inactive |
| CCCCCCCC(OC)OC | inactive | inactive | inactive | inactive |  | inactive | inactive | inactive | inactive |  |  | inactive | inactive | inactive | inactive | inactive | inactive | inactive |
| C=CC/C=C/C/C=C/C/C=C/C | inactive | inactive | inactive | inactive |  | inactive | inactive | inactive | inactive |  |  | inactive |  | inactive | inactive | inactive | inactive | inactive |
| CCCC(CC)CCCCCCCN (stereo not given) | 28 µM (active) | inactive | inactive | inactive | inactive | inactive | inactive | inactive |  |  |  |  | 5.15 µM (active) | inactive | inactive | inactive | 0.817 µM (active) | 0.365 µM (active) |

— PubChem BioAssay (Tox21)
